Test systems include DU-145 prostate; K-562 leukemia; MALME-3M melanoma; MDA-MB-231 breast; RXF 393 renal; SF-268 CNS; SF-539 CNS; UACC-257 melanoma; M14 melanoma; SF-295 CNS.
Holding throughout (experiment): NCI-60 one-dose screen, 48 h (100 = growth as untreated, 0 = no growth, -100 = all killed)
Common to all, as to details: 10 µM unless noted

Experimental findings from PubChem BioAssay (NCI) are described below.

About 83,000 compounds went through this panel and 20% of them were active in at least one assay; those are over-represented in the sample as a whole.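 Interpretation: 100, growth as untreated; towards 0, rising growth inhibition; 0, no net growth; 0 to -100, cell death. Compounds scoring below 10 were considered active.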 Unmarked numbers belong to inactive results. Calls of active or inactive are those of the source.

For `CN1CCN(c2ccc(Nc3c4ccccc4nc4ccccc34)cc2)CC1`, the growth in the test on DU-145 prostate was 111%; in the test with K-562 leukemia it was 105%; with MALME-3M melanoma it was 103%; with MDA-MB-231 breast, 105%; in the test on RXF 393 renal, 110%; in the test on SF-268 CNS, 107%. The growth in the test with SF-539 CNS was 99.6%; in the test with UACC-257 melanoma it was 103%; with M14 melanoma it was 113%.
For the compound `CC1=C[C@H]2c3c(c(O)c(O)c4oc5c(C)cccc5c(=O)c34)[C@H](c3cc(O)c(O)c4oc5c(C)cccc5c(=O)c34)[C@H]2C(C)(C)C1`, the growth with DU-145 prostate was 23.9%; in the test with K-562 leukemia it was 2.97% (active); in the test with MALME-3M melanoma it was 18.9%; with MDA-MB-231 breast it was 23.7%; in the test with RXF 393 renal, 21.5%; with SF-268 CNS it was -1.07% (active). Moreover, the growth in the test with SF-295 CNS was -32.4% (active); in the test with SF-539 CNS, -18.5% (active); in the test on UACC-257 melanoma it was 23.4%; in the test with M14 melanoma it was 13.7%.
As for `O=C(COc1ccc(/C=C2\CSc3ccccc3C2=O)cc1)Nc1nccs1`, the growth is 130% with DU-145 prostate; -14.2% (active) in the test on K-562 leukemia; 77.8% in the test on MALME-3M melanoma; 95.6% with MDA-MB-231 breast; 99.6% in the test with SF-268 CNS; 118% in the test with SF-295 CNS. The growth with SF-539 CNS was 111%; in the test on UACC-257 melanoma it was 97.3%; with M14 melanoma, 89.6%.
For the compound `COc1cc(C)c(C2C(C#N)=C(N)Oc3n[nH]c(-c4cccs4)c32)cc1C(C)C` (stereo unspecified), the growth in the test on DU-145 prostate was 108%; with MALME-3M melanoma, 121%; in the test on MDA-MB-231 breast, 107%; with RXF 393 renal, 99.5%; with SF-268 CNS, 101%; in the test with SF-295 CNS, 101%. The growth was 104% in the test on SF-539 CNS, 90.4% in the test with UACC-257 melanoma and 105% in the test with M14 melanoma.
On to `CCOC(=O)c1c(C(=O)OCC)c2cc(-c3ccn4c(C(=O)c5ccccc5)c(C(=O)OCC)c(C(=O)OCC)c4c3)ccn2c1C(=O)c1ccccc1`, for which the growth is 100% in the test with DU-145 prostate; 87.3% with MALME-3M melanoma; 82.8% in the test with MDA-MB-231 breast; 96.7% in the test with RXF 393 renal; 85% in the test on SF-268 CNS; 106% in the test on SF-295 CNS. For the same compound, the growth was 89.9% in the test with SF-539 CNS, 95.1% with UACC-257 melanoma and 101% with M14 melanoma.
With `CCOc1nc(-c2ccccc2)cc2c(O)c(C(=O)O)[nH]c(=O)c12`, the growth was 101% in the test with DU-145 prostate; 112% in the test on K-562 leukemia; 104% in the test with MDA-MB-231 breast; -10.5% (active) in the test with RXF 393 renal; 99.2% in the test on SF-268 CNS; 104% in the test with SF-295 CNS. In addition, the figures for the growth in the test on SF-539 CNS, in the test with UACC-257 melanoma and in the test on M14 melanoma were 94.6%, 60.7% and 102%, respectively.
Regarding `CC[N+](CC)=c1sc2c(s1)C(c1ccc(Cl)cc1)Oc1ccc(Cl)cc1-2` (stereo unspecified), the growth is 24.4% with DU-145 prostate; -9.37% (active) with MALME-3M melanoma; -38% (active) in the test on MDA-MB-231 breast; 10.7% in the test with RXF 393 renal; 24% in the test with SF-268 CNS; 2.98% (active) in the test on SF-295 CNS. Also, the results for the growth in the test on SF-539 CNS, in the test on UACC-257 melanoma and with M14 melanoma were -22.1% (active), -7.21% (active) and 17.3%, respectively.
Turning to `COc1cc(C(=O)/C=C/c2cccnc2Nc2ccc(Cl)cc2)cc(OC)c1OC`, the growth in the test on DU-145 prostate was -59.2% (active); in the test on MALME-3M melanoma, -48.1% (active); with MDA-MB-231 breast, -50.7% (active); in the test with RXF 393 renal it was -85.7% (active); in the test with SF-268 CNS it was -87.7% (active); with SF-295 CNS, 7.32% (active). The growth in the test on SF-539 CNS is -80.2% (active); in the test with UACC-257 melanoma it was -63.5% (active); in the test with M14 melanoma it was -47.4% (active).
For `OCCNc1nccc(N2CCN(c3ccnc4cc(Cl)ccc34)CC2)n1`, the growth was 98.8% in the test with DU-145 prostate; 24.2% in the test with K-562 leukemia; 54.9% in the test with MDA-MB-231 breast; 77.1% in the test with RXF 393 renal; 82.7% in the test with SF-268 CNS; 58% in the test on SF-295 CNS. The values for the growth in the test with SF-539 CNS, in the test with UACC-257 melanoma and in the test with M14 melanoma were 79.6%, 84% and 68.7%, respectively.
As for `COc1ccc(Nc2c3c4c(cccc4[nH]c2=O)C(=O)c2ccccc2-3)cc1`, the growth with DU-145 prostate is -20.9% (active); in the test with K-562 leukemia it was -19% (active); with MALME-3M melanoma it was 41.1%; with MDA-MB-231 breast it was -20.5% (active); in the test on SF-268 CNS it was 21.4%; with SF-295 CNS, -52.4% (active). Besides, the results for the growth in the test on SF-539 CNS, in the test on UACC-257 melanoma and with M14 melanoma were -31.3% (active), 64.1% and 11.7%, respectively.
Turning to `N#Cc1c(N)n(CCNC(=O)c2ccccc2)c2nc3ccccc3nc12`, the growth was 134% in the test with DU-145 prostate; 87.8% with K-562 leukemia; 120% in the test on MALME-3M melanoma; 112% with MDA-MB-231 breast; 106% in the test with SF-268 CNS; 121% in the test with SF-295 CNS. The results for the growth with SF-539 CNS, in the test on UACC-257 melanoma and with M14 melanoma were 121%, 97.9% and 112%, respectively.
For the compound `CCOc1nc(-c2ccccc2)cc2c(O)c(C(=O)N/N=C/c3ccc(O)cc3O)[nH]c(=O)c12`, the growth in the test on DU-145 prostate was 23.4%; in the test on K-562 leukemia, 31.5%; with MDA-MB-231 breast, 43.2%; in the test with RXF 393 renal it was -35.2% (active); with SF-268 CNS, 16.3%; in the test on SF-295 CNS, 19.3%. In addition, the values for the growth in the test with SF-539 CNS, in the test on UACC-257 melanoma and in the test with M14 melanoma were 16%, -29.1% (active) and 21.5%, respectively.
For the compound `CN(C)c1ccc(N=Nc2ccc(Br)cn2)c(O)c1`, the growth in the test on DU-145 prostate was 24.7%; in the test on MALME-3M melanoma, 17.8%; with MDA-MB-231 breast it was 34.1%; with RXF 393 renal, 55.5%; in the test on SF-268 CNS it was 16.8%; with SF-295 CNS, 17.4%. Moreover, the growth in the test on SF-539 CNS is -10.2% (active); in the test with UACC-257 melanoma, -11.5% (active); in the test on M14 melanoma it was -1.74% (active).
In the case of `COc1cc2c(cc1O)CC[C@@H]1[C@@H]2CC[C@]2(C)[C@@H](OCCN(C)C)CC[C@@H]12`, the growth in the test on DU-145 prostate is 12.8%; in the test on MALME-3M melanoma it was 16.7%; in the test with MDA-MB-231 breast, 16.2%; with RXF 393 renal it was 52.4%; in the test with SF-268 CNS, 56.2%; in the test with SF-295 CNS it was -4.56% (active). Moreover, the growth with SF-539 CNS is 4.14% (active); in the test on UACC-257 melanoma, -18.2% (active); with M14 melanoma, 0.0496% (active).
With `Cc1cc(N2CCN(c3ccnc4cc(Cl)ccc34)CC2)nc(N2CCOCC2)n1`, the growth is 88.1% with DU-145 prostate; 55.9% in the test on K-562 leukemia; 64.1% in the test with MDA-MB-231 breast; 80.6% in the test on RXF 393 renal; 87.4% in the test on SF-268 CNS; 81.1% with SF-295 CNS. Further, the growth in the test on SF-539 CNS is 96.6%; in the test with UACC-257 melanoma, 88.6%; in the test on M14 melanoma, 87.2%.
